# High-throughput results from PubChem.
# Rows were chosen to be rich in hits. Some 7.9% of all compounds tested hit in one or more screens of this group.
# Marburg entry inh: qHTS for inhibitors of binding or entry into cells for Marburg Virus; Marburg virus pseudotyped entry inhibition, cell reporter; Potency, µM (series often up to 37.8 µM), for inactives: at the highest dose activity change, negative = inhibition, actives largely listed as inhibitors; actives 1.8% (n = 300,000); AID 540276, 2011; calls by dose curve; tested in HEK293 cells; further: potency means the concentration at half of the fitted maximal effect
# LASV entry inh: qHTS for Inhibitors of binding or entry into cells for Lassa Virus. Potency, µM (top dose mostly 37.9 µM), for inactives: at the top dose activity change, negative = inhibition, usual class: inhibitors. actives 1.2% (n = 300,000). Lassa virus pseudotype entry inhibition, cell reporter. AID 540256, 2011; calls by dose curve; tested in HEK293 cells; further: potency means the concentration at half of the fitted maximal effect; nearly all actives have a fitted effect of over 50% in size
# FMDV antiviral: High Throughput Screening for Foot and Mouth Disease Virus Antivirals. actives 1.2% (n = 410,000). Potency, µM (series often up to 57.9 µM), without a hit: at the highest dose activity change, negative = inhibition, hits mostly inhibitors. FMDV antiviral cell-based qHTS. AID 1159524, 2015; calls by dose curve; tested in HEK293T cells; further: read-out not given here; potency means the concentration at half of the fitted maximal effect; nearly all actives have a fitted effect of over 45% in size
# HCV inhibitor: qHTS Assay for Inhibitors of Hepatitis C Virus (HCV); AID 651820, 2012; actives 3.4% (n = 340,000); Potency, µM (series often up to 41.8 µM), inactives show at the top dose activity change, negative = inhibition, hits mostly inhibitors; Huh7.5.1 HCVcc-Cre infection, luciferase reporter, 44 h; active means well fitted inhibition curve with a large enough effect; inconclusive means small, poorly fitted or top-dose-only effect, or another doubt; inactive means no such curve, though single readings can be large or run the other way; further: potency means the concentration at half of the fitted maximal effect
#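 Seed cells (1,000/well) for 4 h; treat with compound and infect with HCVcc-Cre, moi about 0.5. Incubate 44 h, then detect luciferase activity.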
# HCMV antiviral: qHTS Assay for inhibitors of the human cytomegalovirus (HCMV); AID 1259415, 2018; activity change, negative = inhibition, % at 57.5 µM; HFF cells, HCMV-luciferase reporter, 72 h; stronger effect = lower value; actives 4.5% (n = 410,000); in the data active means activity change below about -60%; inconclusive means no clear call, values can overlap the other calls; inactive means above about -39%
#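 Inhibition of viral replication was scored as loss of reporter luminescence in HFFs infected with HCMV-luciferase (MOI 1 PFU/cell) for 72 h; compounds tested at 2 doses, normalized to buffer and Salinomycin controls.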
# An asterisk follows results filed as active; ? = inconclusive; . = no result given; ! = a repeat was not active; [ ] = dose if it differs, or a comment. On the % scale 0 is the no-effect control and ±100 the full control effect.
SMILES,Marburg entry inh,LASV entry inh,FMDV antiviral,HCV inhibitor,HCMV antiviral
COC(=O)C[C@H]1CC[C@@H](NC(=O)Nc2ccc(C(F)(F)F)cc2)[C@@H](CO)O1,.,.,-8%,.,6
CCOC(=O)C1CCCN(C(=O)c2cnn(-c3ncc4c(n3)-c3ccccc3CC4)c2C)C1 (centres undefined),.,.,16%,.,.
CC(=O)C1(O)CCC2C3CC(C)C4=CC(=O)CCC4(C)C3CCC21C (centres undefined),.,.,.,.,-16
O=c1cc(N2CCN(c3cccc(Cl)c3)CC2)[nH]c(=O)n1C1CCCCC1,6%,0%,-9%,-32%,-93*
COCc1cccc(-c2csc(C(C)(O)c3ccccc3)n2)c1 (centres undefined),.,.,0%,.,0
Cc1ccc(-n2ncc(C(=O)N3CCN(C4CCCCC4)CC3)c2C2CCN(C(=O)OC(C)(C)C)CC2)cc1C,.,2µM*,?,.,0
COc1cccc(NC(=O)c2c(C)oc3nc(C)nc(N4CCCC4)c23)c1,.,?,-4%,.,88
COc1ccc(N2C(=O)/C(=C/c3ccc(N(C)C)o3)C(=O)NC2=S)cc1,.,.,-15%,1%,-39
O=C(c1cnn2c(C(F)(F)F)cc(-c3cccs3)nc12)N1CCN(C(c2ccccc2)c2ccccc2)CC1,13µM*,?,-7%,?,-23
COc1cccc(CSc2nc3n(n2)C(CC(C)C)C(C(=O)Nc2ccccc2OC)=C(C)N3)c1 (centres undefined),.,0%[46.1 µM],-26%,.,-70*
COc1ccc(/C=N/Nc2nc(-c3cccc(S(=O)(=O)N4CCCC4)c3)cs2)cc1OC,?,-9%,?,10µM*,?
Cc1noc(C)c1S(=O)(=O)N1CCCC(C(=O)Nc2ccc(Cl)cn2)C1 (centres undefined),?,?,32µM*,?,-29
CCS(=O)(=O)N1Cc2ccccc2CC1C(=O)Nc1nnc(SCc2ccc(C#N)cc2)s1 (centres undefined),-15%,0%,-28%,-12%,-66*
COc1ccc(OCc2cc(C(=O)N(Cc3nccn3C)C(C)C)no2)c2ccccc12,.,.,24%,?,93
Cn1c(SCC(=O)N2c3ccccc3Sc3ccccc32)nc2ccccc21,-52%,-15%,-26%,4%,?
COc1ccc(OC)c(C(c2nnnn2Cc2ccccc2)N2CCN(C)CC2)c1 (centres undefined),?,-15%,-12%,6%,-13
CC(=O)c1nn(-c2cccc(Br)c2)cc1C(=O)c1ccco1,2%,-2%,-1%,-22%,7
O=c1[nH]c2cc([N+](=O)[O-])ccc2c2cc(Br)ccc12,.,.,-12%,.,3
O=C(OC1CNC(C#Cc2cc3ncnc(Nc4ccc(OCc5cccc(F)c5)c(Cl)c4)c3s2)C1)N1CCOCC1 (centres undefined),.,2.8µM*,.,.,.
Cc1ccc(-c2nc(NC(=O)CSc3ncnc4sc5c(c34)CCC(C)C5)ns2)cc1 (centres undefined),29%[46.1 µM],24%[46.1 µM],-11%,.,-9
COc1ccc(N(CC(=O)N2CCN(c3cccc(C)c3C)CC2)S(=O)(=O)c2c(C)noc2C)cc1,7%[46.1 µM],?,-14%,?,-65*!
CCc1cc(C(=O)OC)c(NC(=O)CN2CCN(C(=O)c3ccco3)CC2)s1,-18%,?,?,.,20
O=S1(=O)CC(N2CCCCC2)CN1Cc1cn(Cc2cccc(C(F)(F)F)c2)nn1 (centres undefined),.,.,-10%,.,-9
COC(c1ccc2c(c1)CN(C(=O)Cn1nc(C)c3ccccc3c1=O)CCO2)C1CCCCC1 (centres undefined),.,.,-18%,.,.
CC(C)c1ccc(N2C(=O)NC(=O)/C(=C\c3cnc(-c4ccccc4)nc3)C2=O)cc1,41%,23%,-11%,10%,-88*
SMILES,Marburg entry inh,LASV entry inh,FMDV antiviral,HCV inhibitor,HCMV antiviral
CCN(CC)CCCNC(=O)Cn1nc(N2CCN(c3ccccc3OC)CC2)ccc1=O,.,?,-7%,.,-3
COc1ccc(S(=O)(=O)N2CCCCCC2)cc1NC(=O)CN(C)Cc1ccc2c(c1)OCO2,.,.,-15%,11µM*,?
Cc1nn(S(=O)(=O)c2ccc(F)cc2)c(C)c1S(=O)(=O)N1CCCCCC1,.,13%[46.1 µM],8%,.,20
COc1ccc(C=CC(=O)c2ccc3cc(OC)c(OC)cc3c2)cc1OC,.,.,?,.,183
CC(/C=N/NC(=O)c1cc(C(C)(C)C)[nH]n1)=C\c1ccccc1,?,?,-22%,14µM*,2
COc1cccc(-c2csc(N3CCN(C(=O)Nc4ccc(F)cc4)CC3)n2)c1,?,4%,?,7.9µM*,?
C/C(=N\NC(=O)c1ccccc1OCCOc1ccccc1)c1ccccc1F,11µM*,?,-21%,?,10
Cc1cc(C)cc(NC(=O)c2cnn(-c3ccccc3)c2C2CCNCC2)c1,.,.,-12%,-1%,-86*
COc1ccc(C2CC(C(F)(F)F)n3nc(C(=O)NCc4cn(C)nc4C)c(Cl)c3N2)cc1 (centres undefined),?,-23%,.,?,-72*
Cc1cc(C)cc(C(=O)N2CC(C)SC2=Nc2cccc(S(=O)(=O)N(C)C)c2)c1 (centres undefined),?,?,-25%,?,?
Cc1ccc(-c2cc([C@H]3[C@@H]4C=CCC[C@@]4(C)C(=O)N3Cc3ccccc3)ccc2F)cc1,.,.,-5%,-66%,-16
CCN(CC(=O)Nc1ccc2c(c1)OC(F)(F)O2)Cc1nc2ccccc2c(=O)[nH]1,?,-10%,-30%,-19%,?
Cn1cccc1/C=C1\SC(=Nc2ccc(O)cc2)NC1=O,.,.,36%,?,-77*
O=C(/C=C\Nc1ccc2c(c1)OCO2)c1cccs1,?,?,10µM*,6%,-12
COc1ccc(/C=C/C(=O)c2cc(Cl)cc(Cl)c2O)c(OC)c1,0%,0%,2%,?,?
COc1ccc2nc(C)cc(N/N=C/c3ccccc3)c2c1,?,?,-4%,10µM*,.
O=C(Nc1ccccc1C(=O)Nc1nnc(C(F)(F)F)s1)c1ccccc1,4µM*,10µM*,?,-87%,-99*
CC(C)=CCn1c2ccc(NC(=O)NCc3ccc(F)cc3)cc2c(=O)n1C,.,.,-9%,.,19
Cc1ccc(NC(=O)CCn2cnc3ccccc3c2=O)cc1,0%,?,28%,-11%,-14
COc1ccc(-c2nc(NC(=O)c3cc(C(C)(C)C)nn3C)sc2C)cc1,9.2µM*,?,28µM*,5.6µM*,.
CC(Nc1ncnc2sccc12)c1ccccc1 (centres undefined),?,-11%[46.1 µM],?,2µM*,-85*
COc1cc2c(cc1OC)C(C)N(C(=O)Nc1ccccc1)CC2 (centres undefined),?,-20%,-18%,?,3
